About 79,000 compounds went through this panel and 15% of them were active in at least one assay; those are over-represented in the sample as a whole. The source made the active and inactive calls. No stated cut-off is given here; in the data, active means growth inhibition above about 70%; inactive means the rest.
Key:
[1] = NCI Yeast Anticancer Drug Screen. Data for the rad50 strain (AID 155);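 further: 0% = growth of vehicle-only cultures of the same strain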; conditions: S. cerevisiae rad50 strain growth inhibition; at 50.0 µM; stronger effect = higher value
Summary of the method: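 Compounds were tested on a yeast strain with an engineered DNA damage repair alteration; the reported value is growth inhibition normalised to vehicle treatment.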

[2] = NCI Yeast Anticancer Drug Screen. Data for the mec2-1 strain (AID 157); conditions: S. cerevisiae mec2-1 strain, at 50.0 µM, stronger effect = higher value
Summary of the method: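 Compounds were applied to mec2-1 yeast cells. Their growth was then compared with that of vehicle-treated cultures to give growth inhibition.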

[3] = NCI Yeast Anticancer Drug Screen. Data for the sgs1 mgt1 strain (AID 161);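 further: 0% = growth of cultures given vehicle only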; conditions: S. cerevisiae sgs1 mgt1 strain, at 50.0 µM, stronger effect = higher value
Summary of the method: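 Yeast cells carrying a defined DNA-repair defect were exposed to test compounds. Growth inhibition was measured relative to vehicle-treated controls.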

[4] = NCI Yeast Anticancer Drug Screen. Data for the cln2 rad14 strain (AID 165);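 further: 0% = growth equal to vehicle treated cultures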; conditions: S. cerevisiae cln2 rad14 strain, at 50.0 µM, stronger effect = higher value
Summary of the method: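 Strain: cln2 rad14 yeast, altered in cell cycle control and DNA damage repair. Read-out: growth inhibition vs vehicle.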

[5] = NCI Yeast Anticancer Drug Screen. Data for the bub3 strain (AID 167); conditions: S. cerevisiae bub3 mutant strain, at 50.0 µM, stronger effect = higher value
Summary of the method: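 Growth of a checkpoint-deficient yeast mutant is measured after compound exposure. Values represent inhibition relative to vehicle.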

[6] = NCI Yeast Anticancer Drug Screen. Data for the mlh1 rad18 strain (AID 175); conditions: S. cerevisiae mlh1 rad18 strain growth inhibition; at 50.0 µM; stronger effect = higher value
Summary of the method: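 A repair-deficient yeast strain is exposed to test compound, and growth is scored relative to vehicle-treated controls.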

Measured: growth inhibition

CCOC(=O)C(/C=C/C(C)C)(CC)C(=O)OCC
inactive: [1] -8.75% | [2] 11.2% | [3] 8.2% | [4] 44.8% | [5] -6.95% | [6] 24.4%

CCOC(=O)C(CCSC)(CCSC)C(=O)OCC
inactive: [1] -41.4% | [2] -56.7% | [3] -31.7% | [4] 11.8% | [5] 20.4% | [6] -13.1%

C/C=C/C(O)CC (configuration not stated)
inactive: [1] 13.8% | [2] -38.4% | [3] 3.2% | [4] -0.85% | [5] -10.8% | [6] 0.5%

O=S(=O)(O)C(Nc1ccc(Cl)cc1)c1ccccc1 (configuration not stated)
inactive: [1] 0.15% | [2] 6.2% | [3] 4.6% | [4] 12.5% | [5] 11.2% | [6] 10.3%

COc1cc(/C=C/C=C2\CC(C)C/C(=C\C=C\c3ccc(O)c(OC)c3)C2=O)ccc1O (configuration not stated)
inactive: [1] 9% | [2] 8.3% | [3] 6.05% | [4] 18.2% | [5] 0.85% | [6] 8.2%

CCOC(=O)C/C(C(=O)O)=C(\C)c1ccc2ccccc2c1
inactive: [1] -10.4% | [2] 18.1% | [3] 20.9% | [4] 1.15% | [5] -2.25% | [6] -0.85%

O=S(=O)(Nc1ccc(NS(=O)(=O)c2ccccc2)nc1)c1ccccc1
inactive: [1] 13.8% | [2] -0.55% | [3] 32.1% | [4] -19.9% | [5] 5.3% | [6] -0.75%

COc1cc2c(c([N+](=O)[O-])c1)NC(=O)C(C)S2 (configuration not stated)
inactive: [1] -11.3% | [2] -33.6% | [3] -19.4% | [4] 28.8% | [5] 2.15% | [6] 3.65%

O=[N+]([O-])c1ccc(N/N=C(/c2ccccc2)C2CCCC2)c([N+](=O)[O-])c1
inactive: [1] 11.4% | [2] 18.6% | [3] 12.8% | [4] 7.9% | [5] 11.9% | [6] 12.9%

CSc1ccc(NC(=O)Nc2ccccc2F)cc1
inactive: [1] -7.65% | [2] 19.1% | [3] 17.2% | [4] -20.5% | [5] 39.5% | [6] -9.15%

NC(CSCC(=O)O)C(=O)O (configuration not stated)
inactive: [1] -19.8% | [2] -3.85% | [3] 1.15% | [4] -20.6% | [5] 16.1% | [6] -5.9%

Cc1cc(C)nc(NS(=O)(=O)c2ccc(NC(=O)c3cccn4c(=O)c5ccccc5nc34)cc2)n1
inactive: [1] 12.7% | [2] 0.6% | [3] 16.9% | [4] 27.6% | [5] 27.1% | [6] 0.25%

O=c1[nH]c2cc(Cl)ccc2nc1/C=C(\O)c1ccccc1O
inactive: [1] 3.35% | [2] -13.3% | [3] -11.2% | [4] -8.4% | [5] -28.3% | [6] -0.8%

CSC1(C)CC2C(CC1N1CCCCC1)C2(C)C (configuration not stated)
inactive: [1] -28.4% | [2] -16.4% | [3] -46.4% | [4] 5.8% | [5] -24% | [6] -35.9%

CCN(c1ccccc1)c1ncnc2nc[nH]c12
inactive: [1] 6.75% | [2] 0.75% | [3] -1.75% | [4] -28.9% | [5] 19.9% | [6] -5.5%

Cc1c(NC(=O)Nc2c(Cl)cccc2Cl)c(=O)n(-c2ccccc2)n1C
inactive: [1] -42.8% | [2] -36.3% | [3] -15.5% | [4] -10.2% | [5] -29.9% | [6] -39.9%

COC(=O)CC(c1ccccc1)N1CCOCC1 (configuration not stated)
inactive: [1] -12.3% | [2] 19.4% | [3] -10.2% | [4] -20.4% | [5] 7.35% | [6] 12.8%

CN1C(c2ccco2)NC(=O)C12CCN(Cc1ccccc1)CC2 (configuration not stated)
inactive: [1] 24.8% | [2] 7.25% | [3] 15.2% | [4] 10.2% | [5] 16.8% | [6] 16.1%

COc1ccc2c(c1)NC(C(C)C)=NS2(=O)=O
inactive: [1] 17.9% | [2] 15.8% | [3] 17.4% | [4] 4.95% | [5] 18.4% | [6] 25.8%

COc1cc2c(c(OC)c1OC)CCC1(C)C(=O)NN=C21 (configuration not stated)
inactive: [1] -18.1% | [2] 11.1% | [3] 23.5% | [4] -1.55% | [5] 13.7% | [6] 3.9%

CN1CCC(CNc2ccccc2)CC1
inactive: [1] 3.6% | [2] -0.5% | [3] 6.05% | [4] -20.5% | [5] 14.5% | [6] 3.45%

CCC[C@H]1C(=O)N=C(N)N1C(=O)OCc1ccccc1
inactive: [1] 0.9% | [2] 2.9% | [3] -5.5% | [4] -28.3% | [5] -3.3% | [6] -7%

CCCCOC(=O)/C(=C\c1cccc(OC)c1)NC(=O)c1ccccc1
inactive: [1] 15.8% | [2] 14.9% | [3] 28.5% | [4] 11.2% | [5] 58.2% | [6] 34.6%

NN(c1ccccc1)c1ccccc1
inactive: [1] 23.5% | [2] 6.45% | [3] 35.5% | [4] 25.9% | [5] 24.2% | [6] 19.1%

CN(C)NC(=O)/C=C\C(=O)O
inactive: [1] -12.6% | [2] -17.4% | [3] -9.8% | [4] -6.9% | [5] -7.45% | [6] -3.2%

CC(C)(C)S(=O)(=O)CCCCl
inactive: [1] 12.8% | [2] -13.9% | [3] -1.65% | [4] -8.5% | [5] 13.2% | [6] 13.5%

CCOC(=O)c1cnc(SC)nc1Nc1cccc(C)c1
inactive: [1] -13.4% | [2] -10.4% | [3] -11.9% | [4] -18.1% | [5] 9.1% | [6] -36.1%

Cc1cccc(C)c1NC(=O)C1C(=O)N(c2c(C)cccc2C)C(=O)/C1=N\NC(N)=S (configuration not stated)
inactive: [1] -15.2% | [2] -24.4% | [3] -37.4% | [4] -9.5% | [5] -31.1% | [6] -34.9%

CC(=O)OC1c2ccccc2C(=O)C1(OC(C)=O)c1ccccc1 (configuration not stated)
inactive: [1] 0.7% | [2] 11.3% | [3] 12.7% | [4] 25.3% | [5] -10.9% | [6] 43.9%

COc1cccc2c1C(=O)c1c(O)c3c(c(O)c1C2=O)CC(O)(C(C)=O)CC3OC1CC(NC(=O)C(CCCCN)NC(=O)C(N)CCN)C(O)C(C)O1 (configuration not stated)
inactive: [1] 9.1% | [2] -1.15% | [3] -0.5% | [4] 12.8% | [5] 15.9% | [6] 14.6%

c1ccc(-n2nnnc2-c2nnnn2-c2ccccc2)cc1
inactive: [1] -7.35% | [2] -5.2% | [3] -1.5% | [4] -18.7% | [5] 20.7% | [6] -11%

COc1ccc2c(c1)CCCN1Cc3cc(OC)c(OC)cc3CC21 (configuration not stated)
inactive: [1] -29.7% | [2] 8.65% | [3] -33.8% | [4] 14% | [5] -1.1% | [6] -3.9%

c1ccc(B2OB(c3ccccc3CN3CCCC3)OB(c3ccccc3CN3CCCC3)O2)c(CN2CCCC2)c1
inactive: [1] 21% | [2] 4.15% | [3] 0.05% | [4] 17.1% | [5] 0.75% | [6] 15.4%

CC(=O)NC1CC(=O)N(c2ccccc2)C1=O (configuration not stated)
inactive: [1] 16.4% | [2] 7.8% | [3] 12.2% | [4] 5.9% | [5] -1.8% | [6] -19.1%

O=C(c1ccccc1)C1C(c2ccccc2)C=CC(c2ccccc2)C1C(=O)c1ccccc1 (configuration not stated)
inactive: [1] -18.4% | [2] -11.3% | [3] -9% | [4] -4.55% | [5] 3.2% | [6] -22.6%

O=c1[nH]c2cc(Cl)ccc2nc1/C=C(\O)c1cccc2ccccc12
inactive: [1] 40.9% | [2] 15.2% | [3] 28.6% | [4] 17% | [5] 15.1% | [6] 35%

O=C1O/C(=C(/Cl)c2cccc3ccccc23)c2ccccc21
inactive: [1] -40.2% | [2] -67.8% | [3] -38.4% | [4] 9.55% | [5] -16.9% | [6] -38%

Cc1nc(N)nc(C)c1N=Nc1ccccc1Br
inactive: [1] 2% | [2] 3.75% | [3] 2.35% | [4] -42.2% | [5] 5.35% | [6] -6.25%

COC(=O)C1C(C(=O)OC)C2N(c3ccccc3)C=NN2C1C(=O)c1ccccc1 (configuration not stated)
inactive: [1] -62.2% | [2] -10.2% | [3] -16% | [4] -3.65% | [5] 5.05% | [6] -4.65%

CSc1ccc(OC(=O)Nc2ccc(Cl)c(Cl)c2)cc1C
active: [1] 95.3% | [2] 96.5% | [3] 96.9% | [4] 95% | [5] 94.7% | [6] 95.1%

C=CCn1c(=S)sc2c(=O)[nH]cnc21
inactive: [1] 14.6% | [2] 1.7% | [3] 25.8% | [4] 22.3% | [5] 8.15% | [6] 11.4%

O=C(CCCCCC(=O)NO)NO
inactive: [1] -0.8% | [2] -6.05% | [3] -7.2% | [4] -20.3% | [5] -9.4% | [6] -1.55%

— PubChem BioAssay (NCI)
